{
  "source": "paper PMC7819943",
  "about": "“Rice protein-binding microarrays: a tool to detect cis-acting elements near promoter regions in rice”",
  "note": "In all, about 35,000 sequences were measured (“fluorescence intensity (a.u.)”: median about 10,000, highest 2% from about 52,000 on). Shown is part of a subset that was picked to be rich in the highest values.",
  "data": [
    {"target": "T1, OsWOX13 (Oryza sativa, UniProt Q5QMM3 1-267)", "T1 sequence": "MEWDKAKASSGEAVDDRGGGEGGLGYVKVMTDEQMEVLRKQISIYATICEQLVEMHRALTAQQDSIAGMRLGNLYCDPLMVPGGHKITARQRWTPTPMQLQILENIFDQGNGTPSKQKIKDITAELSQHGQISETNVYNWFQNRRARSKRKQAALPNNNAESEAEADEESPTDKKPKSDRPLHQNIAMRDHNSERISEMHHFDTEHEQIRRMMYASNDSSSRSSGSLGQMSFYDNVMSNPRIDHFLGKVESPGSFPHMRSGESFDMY", "assay": "protein-binding microarray (RPBM); PBS, 2% BSA, 51.3 ng/ul salmon testes DNA, 50 uM zinc acetate, 200 nM TF, 25 C, 1 h; high values mean tight binding", "conditions": "protein: recombinant; tags: N-terminal polyhistidine and DsRed monomer fusion (pET32a); label: CyDye5-dUTP incorporated in the synthesized complementary strand; 3' TTTTT single-stranded linker to array surface; dsDNA, one strand shown", "in_short": "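The binding signal is fluorescence intensity per array feature (arbitrary units). Readings came from an Axon 4000B scanner after a washed, 2% BSA-blocked, double-stranded custom Agilent array had been incubated for 1 h at 25 °C with 200 nM protein and 50 µM zinc acetate. The protein was a Ni–NTA-purified transcription factor fused N-terminally to polyhistidine and DsRed, expressed in E. coli BL21-CodonPlus.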", "values": [
      {"sequence": "AAAATTTAATTGATTATATGCTAATAACTTTCTTGTTTTGCGGAGTCACCTAGTGCAG", "binding signal": "51600 fluorescence intensity (a.u.)"},
      {"sequence": "AACCAATCACGTCGCAGATAAGGCCTGACAGGTGTGCCCCCGGAGTCACCTAGTGCAG", "binding signal": "32700 fluorescence intensity (a.u.)"},
      {"sequence": "AATATATGGATAATTGTACTAGATTATCCTATTTCATACACGGAGTCACCTAGTGCAG", "binding signal": "6460 fluorescence intensity (a.u.)"},
      {"sequence": "TAGCCACCGTGATTGATTGATCTATAGATCGATTGGTGCCCGGAGTCACCTAGTGCAG", "binding signal": "64000 fluorescence intensity (a.u.)"},
      {"sequence": "AGCCATGCATCAACACGTAATTAAGTACTAGTTGACAGTGCGGAGTCACCTAGTGCAG", "binding signal": "4190 fluorescence intensity (a.u.)"},
      {"sequence": "ATTTGATTGAATGTAGAGATTCTTGTAATAGGATTCTTTGCGGAGTCACCTAGTGCAG", "binding signal": "64700 fluorescence intensity (a.u.)"},
      {"sequence": "GTGCAAGGATAATTGGTGATTATATTAGTGTATATTTAAGCGGAGTCACCTAGTGCAG", "binding signal": "18200 fluorescence intensity (a.u.)"},
      {"sequence": "AATTGCTGTTGATTTGCCACTACCACTCTCCCCAACAAGTCGGAGTCACCTAGTGCAG", "binding signal": "6370 fluorescence intensity (a.u.)"},
      {"sequence": "AGTGGCTGCCGAATTAATTGGATCGCGTGCTGCGTGCGTGCGGAGTCACCTAGTGCAG", "binding signal": "5740 fluorescence intensity (a.u.)"},
      {"sequence": "CCGTGATTAGCCATAAGTGCTACAGTAACCCACATGTGCTCGGAGTCACCTAGTGCAG", "binding signal": "57900 fluorescence intensity (a.u.)"},
      {"sequence": "AGTTTTCAAAATTTGACTTTAAAATTTAAATCTTAAATCACGGAGTCACCTAGTGCAG", "binding signal": "3970 fluorescence intensity (a.u.)"},
      {"sequence": "ATTACTATGATTACTATAATGTACCCTCAAAGCGTGTAGACGGAGTCACCTAGTGCAG", "binding signal": "7510 fluorescence intensity (a.u.)"},
      {"sequence": "TGTTTATAACTGTAATGACATATAAGCACCACATAGGGGCCGGAGTCACCTAGTGCAG", "binding signal": "5560 fluorescence intensity (a.u.)"},
      {"sequence": "AGCTAATACTTAATTAATCACGCGTTAATGGACTGCTCCGCGGAGTCACCTAGTGCAG", "binding signal": "26700 fluorescence intensity (a.u.)"},
      {"sequence": "GTCAATTTAGATTGCCGCGCTTACAATTAGTTCTCAGGAACGGAGTCACCTAGTGCAG", "binding signal": "15100 fluorescence intensity (a.u.)"},
      {"sequence": "GTGTCGCCAGTGATTGCAGTTTCAGTTCGAAATTTCTCTACGGAGTCACCTAGTGCAG", "binding signal": "9490 fluorescence intensity (a.u.)"},
      {"sequence": "CATAATTGCACGATCATTGATTTTGGAACATTCTGAGGCTCGGAGTCACCTAGTGCAG", "binding signal": "57100 fluorescence intensity (a.u.)"},
      {"sequence": "TTAATTAGGTTTAATAGATTCATCTCGCAGTTTACAGGCACGGAGTCACCTAGTGCAG", "binding signal": "18500 fluorescence intensity (a.u.)"},
      {"sequence": "ATCCGATTAATTAATTTGATTTAATGTAATGTAATTAGGGCGGAGTCACCTAGTGCAG", "binding signal": "64600 fluorescence intensity (a.u.)"},
      {"sequence": "ATAATGTCAAATTTCGTTCCATTGTGAAGAAATTTTGCCACGGAGTCACCTAGTGCAG", "binding signal": "3410 fluorescence intensity (a.u.)"},
      {"sequence": "GTCTCTTTGAAATTGAAATTGGGCCTCATTTAGTCTGTTACGGAGTCACCTAGTGCAG", "binding signal": "3500 fluorescence intensity (a.u.)"},
      {"sequence": "CTAATTAGTTTTGGTTAGTACTTATAATTTTGTCCTAATGCGGAGTCACCTAGTGCAG", "binding signal": "15700 fluorescence intensity (a.u.)"},
      {"sequence": "GTCAACTGGAAATTGAAATTCAGCCAAAATTAGTGATCAGCGGAGTCACCTAGTGCAG", "binding signal": "4850 fluorescence intensity (a.u.)"},
      {"sequence": "ATTGCGTGCTTGATTAATTAGTTTCTACCAACAATTTCTCCGGAGTCACCTAGTGCAG", "binding signal": "8110 fluorescence intensity (a.u.)"},
      {"sequence": "CACAATCACGAATTGAAGAAAGTCCTTCATTTCACATCAACGGAGTCACCTAGTGCAG", "binding signal": "3660 fluorescence intensity (a.u.)"},
      {"sequence": "TCCACCGCGACATGTGATTGGAGGTAAGAGCATGTGAACCCGGAGTCACCTAGTGCAG", "binding signal": "5650 fluorescence intensity (a.u.)"},
      {"sequence": "GATAATGATATGACCATGGTGATTTCGTCAATCTCAATACCGGAGTCACCTAGTGCAG", "binding signal": "12100 fluorescence intensity (a.u.)"},
      {"sequence": "AATGTCTGCAATTAATCAATCTGTTAATCTGTTATTAGTACGGAGTCACCTAGTGCAG", "binding signal": "21900 fluorescence intensity (a.u.)"},
      {"sequence": "CGGCTAATTAATTTATATTTCTATATGTATTGACCCTGTTCGGAGTCACCTAGTGCAG", "binding signal": "61100 fluorescence intensity (a.u.)"},
      {"sequence": "AATATTAGATTGGCTATAGATGAATTGTAGCTAGTAGTTGCGGAGTCACCTAGTGCAG", "binding signal": "54100 fluorescence intensity (a.u.)"},
      {"sequence": "CCTTTTAATTGAAAAGCTCCTTATTGGCTTCCCACCTAAGCGGAGTCACCTAGTGCAG", "binding signal": "46900 fluorescence intensity (a.u.)"},
      {"sequence": "GGTCGATCCATCGATTGATGGATCAATAATGCAAGCAAGCCGGAGTCACCTAGTGCAG", "binding signal": "5030 fluorescence intensity (a.u.)"},
      {"sequence": "TTTATGATTATATTCGTAATGCTACATAATTTGATATGATCGGAGTCACCTAGTGCAG", "binding signal": "28100 fluorescence intensity (a.u.)"},
      {"sequence": "GTGGTTGTATTAAATATATTGATAGTTAGGTATATGAATACGGAGTCACCTAGTGCAG", "binding signal": "4110 fluorescence intensity (a.u.)"},
      {"sequence": "ATTTTGTGGTAATCTATACAAATTACTATATCCCCAATTGCGGAGTCACCTAGTGCAG", "binding signal": "4670 fluorescence intensity (a.u.)"},
      {"sequence": "TCTAATTACTTATTAATTAATTGATTTAATTAAATTAATCCGGAGTCACCTAGTGCAG", "binding signal": "40400 fluorescence intensity (a.u.)"},
      {"sequence": "AATACACATTGACAGATGAGTTAACGCCCGTGACAGGCTGCGGAGTCACCTAGTGCAG", "binding signal": "20500 fluorescence intensity (a.u.)"},
      {"sequence": "CATTATAGATTAATACATTTTGGGATGGAGGGAGTACTCACGGAGTCACCTAGTGCAG", "binding signal": "3200 fluorescence intensity (a.u.)"},
      {"sequence": "AAGTTTCAAAATTTAAATTTTGACCGCATGCAGCTGATAACGGAGTCACCTAGTGCAG", "binding signal": "4610 fluorescence intensity (a.u.)"},
      {"sequence": "GTTTGTGATTAATCTGATTTCGTACTATTAACGTGCAACTCGGAGTCACCTAGTGCAG", "binding signal": "31300 fluorescence intensity (a.u.)"},
      {"sequence": "AGTCAAATTAATCACGCAGCTGAATGCTGAATAATGTGTCCGGAGTCACCTAGTGCAG", "binding signal": "24000 fluorescence intensity (a.u.)"},
      {"sequence": "ACGTTTAATTACGGGAAACCGGCTAAAACCCACCACACATCGGAGTCACCTAGTGCAG", "binding signal": "6640 fluorescence intensity (a.u.)"},
      {"sequence": "ATAATTAGATTAAAATAGATTTTACCCGTTGCAATGCACGCGGAGTCACCTAGTGCAG", "binding signal": "56200 fluorescence intensity (a.u.)"},
      {"sequence": "TTGTAAATGACTGATTTGGATGTGAATTAATCGTTGTTGTCGGAGTCACCTAGTGCAG", "binding signal": "28400 fluorescence intensity (a.u.)"},
      {"sequence": "TTTATACGAAAATCAATAATTATAGCAGATATCCACAAGGCGGAGTCACCTAGTGCAG", "binding signal": "5700 fluorescence intensity (a.u.)"},
      {"sequence": "GAGGGCAAGGCCCAGGGAAGCATATCTTGATAGTCGATATCGGAGTCACCTAGTGCAG", "binding signal": "65500 fluorescence intensity (a.u.)"},
      {"sequence": "TTAGATTATTGAGTCAGATTACTATAAGCTAGATTATTATCGGAGTCACCTAGTGCAG", "binding signal": "12500 fluorescence intensity (a.u.)"}
    ]}
  ]
}
